Screens from PubChem.
tim23-1 inh: tim23-1 yeast growth inhibition; S. cerevisiae tim23-1 growth, BacTiter-Glo luminescence, 24 h; inhibition, % at 20 µM; 330,000 tested, 1.3% active;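 active = growth inhibition of the mutant yeast at or above 50%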;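 also: temperature-sensitive mutant grown at 25 °C; plate controls were DMSO-treated mutant yeast for no effect and medium wells lacking yeast for full effect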
NALP1 yeast inh: blocks the NALP1 inflammasome reconstituted in yeast; S. cerevisiae NALP1/ASC/caspase-1 growth, X-gal OD620, 72 h; inhibition, % at 10 µM; 280,000 tested, 0.61% active; in the data active = inhibition mostly above about 24%, no sharp cut-off; inactive = mostly below about 32%
NALP3 yeast inh: NALP3 inhibition in yeast | Yeast reconstituted NLRP3/ASC/caspase-1, beta-gal luminescence, 24 h | 330,000 tested, 0.39% active | AID 2825 | inhibition, % at 10 µM;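 active = inhibition of 50% or more; inactive = inhibition below 50%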;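 also: plate controls were induced DMSO wells for no effect and uninduced yeast grown without galactose for full effect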
tim10-1 inh: growth inhibitors of tim10-1 mutant yeast; S. cerevisiae tim10-1 ts strain growth, BacTiter-Glo, 24 h; inhibition, % at 20 µM; 330,000 tested, 2.2% active; AID 463190;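 active = inhibition of at least 40%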;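 also: mutant grown at 25 °C; 0% = DMSO wells with yeast and 100% = wells holding no yeast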
PfHsp90 set2: growth inhibition of yeast expressing Plasmodium Hsp90. S. cerevisiae expressing PfHsp90, BacTiter-Glo ATP, 48 h; yeast lacking PDR1 and PDR3 efflux regulators. inhibition, % at 9.4 µM. 310,000 tested, 0.32% active;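 active = every replicate shows inhibition above about 80%, whatever the replicate mean, limit read from the data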;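 also: 0% = DMSO neutral controls and 100% = 20 µM radicicol positive controls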
TIM10 inh: TIM10 yeast growth inhibition | S. cerevisiae TIM10 strain growth, BacTiter-Glo luminescence, 24 h | inhibition, % at 10 µM | 330,000 tested, 1.4% active;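 active = inhibition of 40% or more at the single tested concentration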;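 also: wild-type TIM10 isogenic control strain grown at permissive 25 °C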
tim23-1 confirm: confirmation of tim23-1 mutant yeast growth inhibitors; 4,400 tested, 83% active; S. cerevisiae tim23-1 growth, BacTiter-Glo luminescence, 24 h; inhibition, % at 20 µM; shares compounds with tim23-1 inh;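 active = inhibition above about 39% in either of two replicate wells at 20 µM, limit read from the data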;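 also: temperature-sensitive tim23-1 mutant grown at 25 °C; 0% = DMSO wells with yeast and 100% = medium wells without yeast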
Starred values were filed as active, the others as inactive; . = not tested or not shown. A selection: hits, their analogues and other compounds. The true share with any hit is near 4.1%.

SMILES	tim23-1 inh	NALP1 yeast inh	NALP3 yeast inh	tim10-1 inh	PfHsp90 set2	TIM10 inh	tim23-1 confirm
Cc1ccc(/C=N/NC(=S)NCCc2ccccc2)s1	-3	13	12	-60	-1	10	.
CCc1cc2cccc(C)c2nc1SCC(=O)N1CCN(C(=O)c2ccco2)CC1	57*	14	18	30	-15	5	38*
CCc1ccccc1OCC(=O)NCC1COc2ccccc2O1 (stereo not given)	19	.	20	-6	.	20	.
O=C(Nc1ccc2nc(-c3ccc(Br)o3)[nH]c2c1)c1ccco1	57*	-3	11	7	4	38	66*
CCCCn1c(/C=N/Nc2nc3ccccc3[nH]2)nc2ccccc21	55*	32	46	38	-19	-10	56*
CC1CCC(NC(=O)c2cc(C3CC3)nn2-c2ccccc2)CC1 (stereo not given)	50*	.	22	38	11	14	46*
CCn1cc(Br)c(C(=O)Nc2cccc(Cl)c2)n1	59*	23	20	29	-14	29	52*
COc1ccc(C2/C=C\CN(S(=O)(=O)c3ccc(C)cc3)CC(=O)N2Cc2cccc(F)c2)cc1 (stereo not given)	45	.	.	20	-9	-5	.
COc1ccc(NCc2ccc([N+](=O)[O-])s2)cc1	58*	62*	16	20	1	29	69*
O=C1/C(=C/c2ccc([N+](=O)[O-])cc2)C=C(c2ccccc2)N1c1ccccc1	21	20	9	30	4	10	.
Cc1occc1C(=O)NNC(=O)c1ccc(S(=O)(=O)N(C)C)cc1	11	.	4	6	.	3	.
COc1cccc(NC(=O)COc2ccc(C(=S)N3CCN(C)CC3)cc2OC)c1	5	-17	14	-4	15	0	.
O=C1C=C(c2cccc(Cl)c2O)C[C@@H](c2ccc(Cl)cc2)C1	57*	.	20	16	-3	3	40*
COc1cc(CN2CCN(C(O)(c3ccccc3)c3ccccc3)CC2)cc(OC)c1OC	10	18	15	-13	-11	6	.
O=C1Nc2ccc(Br)cc2C1(O)c1ccccc1 (stereo not given)	11	-1	15	21	-22	0	.
CCCS/C(N)=N/N=C/c1ccccc1O	16	3	25	19	13	15	.
O=C1c2ccccc2C(=O)N1CC1c2ccccc2CCN1C(=O)C1CCCCC1 (stereo not given)	38	8	13	22	16	6	.
Cc1ccc(OCc2cc(C(=O)NC3CCCCC3)no2)cn1	51*	14	45	36	-5	22	57*
O=C(COc1ccccc1-c1ccccc1)N/N=C/c1ccncc1	53*	-7	34	16	-9	14	44*
CN(C(=O)COC(=O)c1ccccc1C(=O)N(C)c1ccccc1)c1ccccc1	0	4	11	24	31	-1	.
CCNC(=S)NN=C1CCC(C(C)(C)C)CC1 (stereo not given)	15	-4	16	28	6	-2	.
O=C(Nc1ccc(NC(=O)C2CC2)nc1)c1cccnc1	53*	19	4	-2	-1	12	9
COc1ccc(OC)c(C2=Nn3c(nnc3-c3cc(C)[nH]n3)SC2)c1	16	10	16	7	13	-5	.
O=C(O)CCCC1(C(=O)O)CCCC1	.	.	.	.	4	.	.
COc1ccc(NC(=O)/C=C/c2cccc(Br)c2)cn1	87*	18	21	-56	-4	13	24
SMILES	tim23-1 inh	NALP1 yeast inh	NALP3 yeast inh	tim10-1 inh	PfHsp90 set2	TIM10 inh	tim23-1 confirm
Cn1[nH]cc(C=NC(N)=O)c1=O	.	.	.	.	-5	.	.
S=C(Nc1ccc(Oc2ccccc2)cc1)NC1CCCCCC1	.	25	.	.	-61	.	.
COc1ccc(N=c2cc(-c3ccc(OC)cc3)oc3ccccc23)cc1	51*	47	27	27	-25	30	39*
COc1cccc(N=Nc2ccc(O)c3ncccc23)c1	62*	5	38	-23	102*	38	56*
Oc1ccc(-c2nc3ccccc3s2)cc1	69*	9	37	36	5	30	64*
Cc1ccc(NS(=O)(=O)c2c(C)[nH]c(C)c2C(=O)N2CCCCC2)c(Cl)c1	2	19	15	-2	10	-2	.
O=C(NCc1ccc2c(c1)OCO2)c1ccc(-c2ccc(Cl)cc2)o1	55*	18	30	19	-61	33	54*
CN1CCSc2ccc(C(=O)NCc3cccc(Br)c3)cc21	53*	3	11	37	12	28	50*
Cc1sc2ncnc(SCc3ccc(C(=O)O)cc3)c2c1C	31	-24	24	-6	2	-11	.
NC(=NC(=O)c1ccc(OCC(F)(F)F)nc1)c1ccccc1	34	.	11	15	2	15	.
Cn1c(=O)c2c(nc(CN3CCc4ccccc4C3)n2Cc2cccc(Cl)c2)n(C)c1=O	51*	.	-4	37	-1	36	54*
O=C(Nc1cccc(-c2nnc(-c3ccccc3)o2)c1)c1ccc(Br)o1	73*	8	35	21	9	23	63*
O=c1[nH]c(CCl)nc2cc(-c3ccc(F)cc3)sc12	59*	8	-3	21	19	36	58*
CCCCNC(=S)N/N=C/c1cc(C)ccc1C	53*	9	11	18	-37	24	42*
COc1ccc(OC)c(/C=N/N(C)c2ccccc2)c1	22	0	7	21	-12	9	.
COc1cc2cncc(Cc3ccc(Cl)cc3)c2cc1OC	57*	.	16	15	-5	-3	49*
O=C(C1CCC1)N1CCc2cc(S(=O)(=O)NCC3COc4ccccc4O3)ccc21 (stereo not given)	1	3	9	11	-22	26	.
COc1ccc2[nH]c(=O)c(CN(Cc3nnnn3Cc3ccco3)C3CCCCC3)cc2c1	19	12	4	5	17	-4	.
COc1ccc(OC)c(CCNC(=O)Cn2cccc2C(=O)c2ccccc2)c1	7	4	11	17	5	-6	.
Cn1c(CNc2ccc(Cl)cc2)nc2ccccc21	21	16	0	14	-4	-7	.
Cc1ccc(C(=O)CCC(=O)Nc2ncccc2C)cc1	10	.	14	-6	-3	9	.
C/C(=N\Nc1nc2ccccc2s1)c1cccs1	64*	13	0	32	-40	20	48*
Cc1ccccc1-c1nn2c(-c3ccccc3)nnc2s1	53*	22	10	38	-18	18	51*
